From PubChem BioAssay (EPA / NIEHS)
Inconclusive results are not listed. Calls of active or inactive are those of the source. Rule for the calls, unless noted: active = hit-call score of the fitted dose curve at least 0.9, where 1 is the maximum; inactive = score below 0.9.

Columns and labels:
[1] = read-out: Phosphatase and tensin (PTEN), PTEN (gene 5728); assay: LTEA_HepaRG_PTEN: Life Technologies and Expression Analysis (LTEA) Assay for Phosphatase and tensin (PTEN) using HepaRG (AID 2283523); conditions: mRNA level, 48 h; actives raise or lower the signal
In short: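 Expression of PTEN is quantified in the human liver line HepaRG following two days of dosing (top concentration 100 uM, half-log dilutions, 0.5% DMSO). Values derive from bidirectional curve fitting relative to DMSO controls.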

[2] = read-out: solute carrier (SLC22A1), SLC22A1 (gene 6580); assay: LTEA_HepaRG_SLC22A1: Life Technologies and Expression Analysis (LTEA) Assay for solute carrier (SLC22A1) using HepaRG (AID 2283524); conditions: mRNA level, 48 h; actives raise or lower the signal;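 for AC50: differentiated human HepaRG liver cells in serum-free induction medium; TaqMan qRT-PCR normalized to ACTB GAPDH and POLR2A housekeeping genes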
In short: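 Transcript induction or suppression of SLC22A1 in human HepaRG cultures is scored after 48 h chemical treatment, with DMSO (0.5%) as baseline for bidirectional fitting. Concentrations span eight half-log points topping at 100 uM.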

[3] = read-out: Pyruvate Dehydrogenase Kinase 4 (PDK4), PDK4 (gene 5166); assay: LTEA_HepaRG_PDK4: Life Technologies and Expression Analysis (LTEA) Assay for Pyruvate Dehydrogenase Kinase 4 (PDK4) using HepaRG (AID 2283525); conditions: mRNA level, 48 h; actives raise or lower the signal
In short: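 Eight-point, half-log concentration series (max 100 uM, 0.5% DMSO) applied to differentiated HepaRG cells for 48 h in duplicate. Endpoint: PDK4 mRNA induction or repression by qRT-PCR against DMSO baseline.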

[4] = read-out: NAD(P)H dehydrogenase [quinone] 1 (NQO1), NQO1 (gene 1728); assay: LTEA_HepaRG_NQO1: Life Technologies and Expression Analysis (LTEA) Assay for NAD(P)H dehydrogenase [quinone] 1 (NQO1) using HepaRG (AID 2283526); conditions: mRNA level, 48 h; actives raise or lower the signal
In short: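 qRT-PCR read-out (Fluidigm TaqMan), normalized to three housekeeping genes, after 48 h chemical exposure of HepaRG cells. Concentrations: eight points, top 100 uM, half-log steps, 0.5% DMSO vehicle. Gain or loss of signal fitted relative to DMSO.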

[5] = read-out: Nuclear factor erythroid 2-related factor 2 (Homo sapiens) (UniProt Q16236); assay: LTEA_HepaRG_NFE2L2: Life Technologies and Expression Analysis (LTEA) Assay for Nuclear factor erythroid 2-related factor 2 (NFE2L2) Transcription Factor using HepaRG (AID 2283527); conditions: mRNA level, 48 h; actives raise or lower the signal;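 note: TaqMan qRT-PCR transcript level normalised to ACTB GAPDH and POLR2A housekeeping genes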
In short: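 Human liver HepaRG line treated in duplicate for 48 h with an eight-point series topping at 100 uM. Gene expression of NFE2L2 by qRT-PCR, bidirectionally fitted against the vehicle control.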

[6] = read-out: succinate dehydrogenase complex iron sulfur subunit B (SDHB), SDHB (gene 6390); assay: LTEA_HepaRG_SDHB: Life Technologies and Expression Analysis (LTEA) Assay for succinate dehydrogenase complex iron sulfur subunit B (SDHB) using HepaRG (AID 2283528); conditions: mRNA level, 48 h; actives raise or lower the signal
In short: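 HepaRG, 48 h exposure, 8-pt half-log series from 100 uM in 0.5% DMSO, duplicates. Readout: SDHB mRNA by Fluidigm qRT-PCR vs housekeeping genes; bidirectional fit relative to DMSO.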

[7] = read-out: Signal transducer and activator of transcription 3 (Homo sapiens) (UniProt P40763); assay: LTEA_HepaRG_STAT3: Life Technologies and Expression Analysis (LTEA) Assay for Signal transducer and activator of transcription (STAT3) using HepaRG (AID 2283529); conditions: mRNA level, 48 h; actives raise or lower the signal
In short: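 In this transcriptional endpoint, HepaRG cultures receive test chemicals at up to 100 uM for 48 h, tested in duplicate. STAT3 mRNA is normalized to ACTB, GAPDH and POLR2A.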

[8] = read-out: sulfotransferase 2A1 (SULT2A1), SULT2A1 (gene 6822); assay: LTEA_HepaRG_SULT2A1: Life Technologies and Expression Analysis (LTEA) Assay for sulfotransferase 2A1 (SULT2A1) using HepaRG (AID 2283531); conditions: mRNA level, 48 h; actives raise or lower the signal
In short: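 Cells were plated and cultured 48 h, switched to serum-free induction medium, then dosed in duplicate for 48 h (8 concentrations, max 100 uM). RNA was isolated and SULT2A1 expression measured by qRT-PCR; gain or loss of signal fitted relative to DMSO.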

[9] = read-out: Transforming Growth Factor (TGFA), TGFA (gene 7039); assay: LTEA_HepaRG_TGFA: Life Technologies and Expression Analysis (LTEA) Assay for Transforming Growth Factor (TGFA) using HepaRG (AID 2283532); conditions: mRNA level, 48 h; actives raise or lower the signal
In short: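 Gene expression of TGFA was quantified by qRT-PCR after human HepaRG cells were treated for 48 h with test chemicals (eight concentrations, highest 100 uM, 0.5% DMSO). Activity in either direction was fitted relative to DMSO.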

[10] = read-out: Transforming Growth Factor (TGFB1), TGFB1 (gene 7040); assay: LTEA_HepaRG_TGFB1: Life Technologies and Expression Analysis (LTEA) Assay for Transforming Growth Factor (TGFB1) Transporter using HepaRG (AID 2283533); conditions: mRNA level, 48 h; actives raise or lower the signal
In short: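 Expression change of TGFB1 in human HepaRG cells is measured after a 48 h chemical exposure, up to 100 uM in 0.5% DMSO vehicle. Curves are fitted in both directions relative to the DMSO baseline.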

TIMP1, TIMP1 (gene 7076) = assay: LTEA_HepaRG_TIMP1: Life Technologies and Expression Analysis (LTEA) Assay for TIMP1 using HepaRG (AID 2283534); conditions: mRNA level, 48 h; actives raise or lower the signal;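 for outcome: TaqMan qRT-PCR signal normalized to ACTB GAPDH and POLR2A housekeeping genes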
In short: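 We dosed human liver HepaRG cultures for 48 hours with up to 100 uM test chemical and measured TIMP1 expression by qRT-PCR. Activity in either direction is fitted relative to the 0.5% DMSO vehicle.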

[11] = read-out: Tumor necrosis factor receptor 1 (TNFRSF1A), TNFRSF1A (gene 7132); assay: LTEA_HepaRG_TNFRSF1A: Life Technologies and Expression Analysis (LTEA) Assay for Tumor necrosis factor receptor 1 (TNFRSF1A) using HepaRG (AID 2283535); conditions: mRNA level, 48 h; actives raise or lower the signal
In short: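 Expression of TNFRSF1A in human HepaRG liver cells was measured by qRT-PCR 48 h after chemical dosing (maximum 100 uM). Bidirectional curve fitting used 0.5% DMSO as baseline.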

[12] = read-out: Thyroid Hormone Responsive (THRSP), THRSP (gene 7069); assay: LTEA_HepaRG_THRSP: Life Technologies and Expression Analysis (LTEA) Assay for Thyroid Hormone Responsive (THRSP) using HepaRG (AID 2283536); conditions: mRNA level, 48 h; actives raise or lower the signal
In short: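 Cell model: human HepaRG, approx. 100,000 cells/well, 0.5% DMSO vehicle. Exposure lasts 48 h; phenobarbital 1 mM serves as induction positive control. Gene expression is measured by qRT-PCR against three endogenous control genes.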

[13] = read-out: Cellular tumor antigen p53 (Homo sapiens) (UniProt P04637); assay: LTEA_HepaRG_TP53: Life Technologies and Expression Analysis (LTEA) Assay for Tumor Protein P53 (TP53) using HepaRG (AID 2283537); conditions: mRNA level, 48 h; actives raise or lower the signal
In short: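 HepaRG, 48 h exposure, top 100 uM, half-log 8-point, 0.5% DMSO vehicle, duplicates. Read: TP53 mRNA by TaqMan qRT-PCR, normalised to ACTB/GAPDH/POLR2A; bidirectional fit vs DMSO.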

[14] = read-out: UDP glucuronosyltransferase (UGT1A1), UGT1A1 (gene 54658); assay: LTEA_HepaRG_UGT1A1: Life Technologies and Expression Analysis (LTEA) Assay for UDP glucuronosyltransferase (UGT1A1) using HepaRG (AID 2283538); conditions: mRNA level, 48 h; actives raise or lower the signal
In short: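 HepaRG, 48 h chemical exposure (top 100 uM, half-log 8-pt, 0.5% DMSO vehicle), duplicate wells; qRT-PCR (TaqMan, Fluidigm array) for UGT1A1 mRNA, housekeeping-normalized; bidirectional curve fit vs DMSO baseline.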

[15] = read-out: UDP glucuronosyltransferase (UGT1A6), UGT1A6 (gene 54578); assay: LTEA_HepaRG_UGT1A6: Life Technologies and Expression Analysis (LTEA) Assay for UDP glucuronosyltransferase (UGT1A6) using HepaRG (AID 2283539); conditions: mRNA level, 48 h; actives raise or lower the signal
In short: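 Endpoint is UGT1A6 transcript induction or loss in a human liver cell line, quantified by TaqMan qRT-PCR 48 h after dosing. Concentrations ran from 100 uM downward in half-log steps in 0.5% DMSO; activity was fitted in both directions versus vehicle.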

[16] = read-out: X-box binding protein 1 (XBP1), XBP1 (gene 7494); assay: LTEA_HepaRG_XBP1: Life Technologies and Expression Analysis (LTEA) Assay for X-box binding protein 1 (XBP1) using HepaRG (AID 2283540); conditions: mRNA level, 48 h; actives raise or lower the signal
In short: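 Human HepaRG monolayers receive test chemical for 48 h across an eight-point half-log series starting at 100 uM. XBP1 mRNA gain or loss is scored against DMSO by qRT-PCR.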

[17] = LTEA_HepaRG_LDH_cytotoxicity: Cytotoxicity Assessment in the Life Technologies and Expression Analysis (LTEA) Assay (AID 2283563; active = hit-call score of the fitted dose curve at least 0.9, where 1 is the maximum)
In short: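 Human HepaRG hepatic cells are treated with test chemicals for 48 h at up to 100 uM in 0.5% DMSO. Cytotoxicity is scored from medium LDH against the vehicle control.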

[18] = ATG_XTT_Cytotoxicity: Cytotoxicity Assessment in the Attagene TRANS-FACTORIAL HepG2 Assay (AID 2283584; active = hit-call score of the fitted dose curve at least 0.9, where 1 is the maximum;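 for AC50: XTT signal for cell number as viability in transfected HepG2 cells; cells exposed to compound for 24 h before reading; active means loss of viability signal versus DMSO baseline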)
In short: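 Transfect HepG2 with GAL4-UAS reporter units, dose compound, incubate 24 h, then measure viable cell number by XTT. Fit concentration response against DMSO baseline.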

[19] = read-out: solute carrier (SLCO1B1), SLCO1B1 (gene 10599); assay: LTEA_HepaRG_SLCO1B1: Life Technologies and Expression Analysis (LTEA) Assay for solute carrier (SLCO1B1) using HepaRG (AID 2283530); conditions: mRNA level, 48 h; actives raise or lower the signal
In short: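 Gain or loss of SLCO1B1 mRNA is fitted against the 0.5% DMSO vehicle in human HepaRG liver cells treated 48 h at up to 100 uM in half-log steps. Expression comes from qRT-PCR normalized to endogenous controls.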

Nuclear factor erythroid 2-related factor 2 (Homo sapiens), sequence (Q16236 whole entry, looked up): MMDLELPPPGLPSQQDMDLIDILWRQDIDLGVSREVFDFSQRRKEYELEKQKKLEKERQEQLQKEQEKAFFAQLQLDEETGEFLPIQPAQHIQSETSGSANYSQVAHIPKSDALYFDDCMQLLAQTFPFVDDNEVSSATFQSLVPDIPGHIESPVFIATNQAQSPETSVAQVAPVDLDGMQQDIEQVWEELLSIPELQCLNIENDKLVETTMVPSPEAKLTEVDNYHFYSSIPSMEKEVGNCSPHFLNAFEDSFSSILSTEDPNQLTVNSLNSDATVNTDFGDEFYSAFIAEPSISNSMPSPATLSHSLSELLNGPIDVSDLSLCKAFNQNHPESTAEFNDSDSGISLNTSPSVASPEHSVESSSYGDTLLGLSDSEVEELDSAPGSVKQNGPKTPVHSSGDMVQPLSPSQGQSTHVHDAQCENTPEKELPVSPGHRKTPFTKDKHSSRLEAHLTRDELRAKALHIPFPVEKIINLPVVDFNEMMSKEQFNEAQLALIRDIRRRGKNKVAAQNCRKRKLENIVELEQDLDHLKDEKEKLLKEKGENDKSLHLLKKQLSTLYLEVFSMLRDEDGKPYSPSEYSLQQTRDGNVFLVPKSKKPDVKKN
Signal transducer and activator of transcription 3 (Homo sapiens), sequence (P40763 whole entry, looked up): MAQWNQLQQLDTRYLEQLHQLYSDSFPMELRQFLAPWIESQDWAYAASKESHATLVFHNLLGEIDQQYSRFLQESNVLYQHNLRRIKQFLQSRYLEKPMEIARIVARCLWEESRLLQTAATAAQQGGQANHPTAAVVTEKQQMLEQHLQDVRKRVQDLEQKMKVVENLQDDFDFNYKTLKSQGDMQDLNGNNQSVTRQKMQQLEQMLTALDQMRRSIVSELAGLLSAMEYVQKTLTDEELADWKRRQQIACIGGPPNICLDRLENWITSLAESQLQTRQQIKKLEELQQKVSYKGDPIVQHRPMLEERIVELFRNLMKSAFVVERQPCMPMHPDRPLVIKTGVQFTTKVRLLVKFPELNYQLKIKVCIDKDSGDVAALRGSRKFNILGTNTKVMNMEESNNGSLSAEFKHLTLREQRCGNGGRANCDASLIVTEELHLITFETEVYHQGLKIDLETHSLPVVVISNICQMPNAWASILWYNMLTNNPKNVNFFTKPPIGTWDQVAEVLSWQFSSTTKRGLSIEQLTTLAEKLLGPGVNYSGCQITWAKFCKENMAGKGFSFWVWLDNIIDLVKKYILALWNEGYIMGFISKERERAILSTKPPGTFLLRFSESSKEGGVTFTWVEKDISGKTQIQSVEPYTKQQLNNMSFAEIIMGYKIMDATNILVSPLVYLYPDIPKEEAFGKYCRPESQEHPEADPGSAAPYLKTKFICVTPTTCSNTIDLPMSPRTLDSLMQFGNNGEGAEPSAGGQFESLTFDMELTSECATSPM
Cellular tumor antigen p53 (Homo sapiens), sequence (P04637 whole entry, looked up): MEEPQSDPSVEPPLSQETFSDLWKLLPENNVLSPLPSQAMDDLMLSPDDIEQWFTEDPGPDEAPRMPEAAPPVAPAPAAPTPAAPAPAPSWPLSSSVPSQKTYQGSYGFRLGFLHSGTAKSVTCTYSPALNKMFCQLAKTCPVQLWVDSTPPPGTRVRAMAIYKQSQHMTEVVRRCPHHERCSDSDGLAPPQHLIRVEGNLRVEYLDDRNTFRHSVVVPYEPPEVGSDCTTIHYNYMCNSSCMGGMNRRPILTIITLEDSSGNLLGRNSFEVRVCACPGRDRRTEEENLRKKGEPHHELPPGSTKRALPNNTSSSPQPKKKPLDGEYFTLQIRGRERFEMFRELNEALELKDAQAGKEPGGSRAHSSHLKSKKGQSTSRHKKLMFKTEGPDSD

Cn1c(=O)c2[nH]cnc2n(C)c1=O
outcome [1]: inactive | outcome [2]: inactive | outcome [3]: inactive | outcome [4]: inactive | outcome [5]: inactive | outcome [6]: inactive | outcome [7]: inactive | outcome [8]: inactive | outcome [9]: inactive | outcome [10]: inactive | outcome (TIMP1, TIMP1 (gene 7076)): inactive | AC50 [11]: 0.276 µM (active) | outcome [12]: inactive | outcome [13]: inactive | outcome [14]: inactive | outcome [15]: inactive | outcome [16]: inactive | outcome [17]: inactive | outcome [18]: inactive

O=c1[nH]cnc2c1ncn2[C@H]1CC[C@@H](CO)O1
outcome [1]: inactive | outcome [2]: inactive | outcome [3]: inactive | outcome [4]: inactive | outcome [5]: inactive | outcome [6]: inactive | outcome [7]: inactive | outcome [19]: inactive | outcome [8]: inactive | outcome [9]: inactive | outcome [10]: inactive | outcome (TIMP1, TIMP1 (gene 7076)): inactive | outcome [11]: inactive | outcome [12]: inactive | outcome [14]: inactive | outcome [15]: inactive | outcome [16]: inactive | outcome [17]: inactive | outcome [18]: inactive

CCCCCCCCCCCCCCCCOS(=O)(=O)O
outcome [1]: inactive | AC50 [2]: 38.6 µM (active) | AC50 [3]: 10.8 µM (active) | outcome [4]: inactive | outcome [5]: inactive | outcome [6]: inactive | outcome [7]: inactive | outcome [19]: inactive | outcome [8]: inactive | outcome [9]: inactive | outcome [10]: inactive | AC50 (TIMP1, TIMP1 (gene 7076)): 0.351 µM (active) | outcome [11]: inactive | AC50 [12]: 41.1 µM (active) | outcome [13]: inactive | outcome [14]: inactive | outcome [15]: inactive | outcome [16]: inactive | outcome [17]: inactive | AC50 [18]: 79 µM (active)
